# Reference: PubChem BioAssay (NCI)
# The panel holds about 83,000 compounds, 20% with a hit somewhere; the sample as a whole holds those more often.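 Single-concentration screen, 48 h exposure, 96-well plates. Endpoint: percent growth. Below 10 = active.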 Unmarked numbers belong to inactive results. Activity calls are given as the source filed them.
# Legend:
# Test in all cases: NCI-60 one-dose screen, 48 h (100 = growth as untreated, 0 = no growth, -100 = all killed)
# Conditions in all cases: 10 µM unless noted
# HCT-15 colon = tested on: HCT-15 colon
# HT29 colon = tested on: HT29 colon
# SNB-75 CNS = tested on: SNB-75 CNS
# SNB-19 CNS = tested on: SNB-19 CNS
# U251 CNS = tested on: U251 CNS
# PC-3 prostate = tested on: PC-3 prostate
# SK-MEL-5 melanoma = tested on: SK-MEL-5 melanoma
# UACC-62 melanoma = tested on: UACC-62 melanoma
# LOX IMVI melanoma = tested on: LOX IMVI melanoma
# SK-MEL-28 melanoma = tested on: SK-MEL-28 melanoma
SMILES,growth (HCT-15 colon),growth (HT29 colon),growth (SNB-75 CNS),growth (SNB-19 CNS),growth (U251 CNS),growth (PC-3 prostate),growth (SK-MEL-5 melanoma),growth (UACC-62 melanoma),growth (LOX IMVI melanoma),growth (SK-MEL-28 melanoma)
COc1ccc(C(=O)n2nc(-c3ccccc3)nc2N)cc1OC,96.8%,91.9%,81.1%,95.7%,90.4%,87.9%,93.3%,86.7%,91.7%,107%
Cc1ccc2c(-c3cc(-c4ccccc4)nc(N)c3C#N)cc(=O)oc2c1,105%,90.1%,100%,94.1%,100%,89.2%,97%,90.1%,91.8%,105%
NC(=O)Nc1ccc2ncnc(Nc3ccc(Cl)cc3)c2c1,93.1%,91.6%,95%,78.6%,95.7%,79%,89.2%,87.9%,95.5%,106%
COc1nc2ccc(C)cc2cc1-c1nc2c(cnn2-c2ccccc2)c(=O)[nH]1,61.8%,48.3%,87.2%,84%,82.6%,65.9%,76.9%,60.2%,70.4%,81.9%
COc1ccc(C(=O)C[C@]2(O)C(=O)Nc3c(Cl)ccc(Cl)c32)cc1,22.6%,15.9%,-39.5% (active),38.9%,33.9%,34.3%,34.6%,46.4%,45.9%,60.4%
COc1cccc(/C=C2\C=C(c3ccccc3)N(Cc3ccccc3)C2=O)c1,38%,82.2%,51.4%,79.6%,56.4%,33.9%,34.8%,38%,49.2%,79.9%
COc1ccc(/C=C/c2c(C(=O)/C=C/c3ccc(C(F)(F)F)cc3)c(C)nc3ccccc23)cc1,-20.2% (active),7.38% (active),25.6%,-43.1% (active),-69% (active),-23.4% (active),-79.9% (active),-29% (active),-91.2% (active),-50.7% (active)
O=C(S)CNC(=O)c1ccccc1,112%,99.5%,96.3%,94.9%,95.3%,91.2%,99.7%,106%,98.2%,104%
Cc1nc2cnc(N)c(C#Cc3cncc(C(=O)Nc4ccc(CN5CCN(C)CC5)c(C(F)(F)F)c4)c3)c2nc1C,2.84% (active),7.18% (active),-5.44% (active),48.2%,42.1%,29%,26.6%,-19.7% (active),-88.8% (active),-26.8% (active)
N#C/C(=C\c1ccc(F)cc1)n1nc2cccc(F)c2n1,30.6%,25.6%,0.195% (active),63.6%,28.1%,53.7%,73%,45.7%,20.6%,53.2%
O=c1n(Cc2ccc3ccccc3c2)ccn1Cc1ccc2ccccc2c1,91.4%,77.1%,53.2%,87.2%,92.5%,94.4%,95.5%,89.8%,91.2%,94.3%
